# Test results as given in the supplement of paper PMC10037445.
# Where “and” joins values, the source holds several entries; their conditions need not be identical. Equal entries are not always repeated. The full ranking holds about 2,900 compounds; the median of “NF-kB SEAP reporter activity, fold change vs agonist alone” is about 0.99, and the highest 2% start at about 2.6. The sample as a whole holds a higher share of the highest values than the screen did.
# Assays:
# RAW-Dual [1] = test: NF-kB SEAP reporter activity, fold change vs agonist alone; higher = enhanced NF-kB activity; details: library stock concentration (final ~1000-fold dilution): 10 mM
# In short: (§1)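 Library stock was pin-tooled at 50 nL into 384-well plates of RAW-Dual macrophages (50,000 cells/well, DMEM), followed 1 h later by a PRR agonist, and the cells were kept at 37 °C, 5% CO2. Supernatant collected after 20 hours was read for IRF by QuantiLuc luminescence and for NF-κB by QuantiBlue absorbance at 620 nm. Reporter activity is fold change over agonist-alone wells, and a well counted as cytotoxic when its IncuCyte confluency was below 70% of agonist controls in both mask sets.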
# RAW-Dual [2] = test: NF-kB SEAP reporter activity, fold change vs agonist alone; cytotoxicity flag (confluency mask): not cytotoxic; higher = enhanced NF-kB activity
# In short: as §1
# RAW-Dual [3] = test: NF-kB SEAP reporter activity, fold change vs agonist alone; cytotoxicity flag (confluency mask): cytotoxic (confluency <70% of control); higher = enhanced NF-kB activity
# In short: as §1
# [4] = cytotoxicity flag (confluency mask): not cytotoxic, agonist: Imiquimod (TLR7) […]
# [5] = cytotoxicity flag (confluency mask): not cytotoxic, agonist: MPLA (TLR4) […]
# [6] = agonist: ODN 1826 (TLR9) 0.5 ug/mL
# [7] = agonist: Pam2CSK4 (TLR2/6) 0.1 ug/mL
# [8] = agonist: Pam3CSK4 (TLR2/1) 0.1 ug/mL
structure (smiles),measurement,setting,value
COc1ccccc1C(=O)Nc1cc2c(cc1N1CCNCC1C)n(C)c(=O)n2C (configuration not stated),NF-kB SEAP reporter activity,RAW-Dual [1]; [4],1.01
same,NF-kB SEAP reporter activity,RAW-Dual [1]; [5],1.37
COc1ccccc1C(=O)Nc1cc2c(cc1N1CCNCC1C)n(C)c(=O)n2C (configuration not stated) (library stock concentration (final ~1000-fold dilution): 10 mM),NF-kB SEAP reporter activity,RAW-Dual [2]; agonist: LPS (TLR4) 0.1 ug/mL,1.48
same,NF-kB SEAP reporter activity,RAW-Dual [2]; [6],0.383
same,NF-kB SEAP reporter activity,RAW-Dual [2]; [7],0.997
same,NF-kB SEAP reporter activity,RAW-Dual [2]; [8],0.973
CCOC(=O)C(CCc1ccccc1)NC1CSC(c2cccs2)CN(CC(=O)O)C1=O.Cl (configuration not stated) (library stock concentration (final ~1000-fold dilution): 10 mM),NF-kB SEAP reporter activity,RAW-Dual [2]; agonist: LPS (TLR4) 0.1 ug/mL,0.869
same,NF-kB SEAP reporter activity,RAW-Dual [2]; [6],1.04
same,NF-kB SEAP reporter activity,RAW-Dual [2]; [7],0.946
same,NF-kB SEAP reporter activity,RAW-Dual [2]; [8],1.15
CCOC(=O)C(CCc1ccccc1)NC1CSC(c2cccs2)CN(CC(=O)O)C1=O.Cl (configuration not stated),NF-kB SEAP reporter activity,RAW-Dual [1]; [4],1.01
same,NF-kB SEAP reporter activity,RAW-Dual [1]; [5],1.01
COc1ccc(-c2nc3cc(C4=NNC(=O)CC4C)ccc3[nH]2)cc1 (configuration not stated),NF-kB SEAP reporter activity,RAW-Dual [1]; [4],1.67
same,NF-kB SEAP reporter activity,RAW-Dual [1]; [5],1.34
NC(=O)c1ccc(-c2nc(-c3ccc4c(c3)OCCO4)c(-c3ccccn3)[nH]2)cc1,NF-kB SEAP reporter activity,RAW-Dual [1]; [4],0.743
same,NF-kB SEAP reporter activity,RAW-Dual [1]; [5],1.45
NC(=O)c1ccc(-c2nc(-c3ccc4c(c3)OCCO4)c(-c3ccccn3)[nH]2)cc1 (library stock concentration (final ~1000-fold dilution): 10 mM),NF-kB SEAP reporter activity,RAW-Dual [2]; agonist: LPS (TLR4) 0.1 ug/mL,1.81
same,NF-kB SEAP reporter activity,RAW-Dual [2]; [6],1.29
same,NF-kB SEAP reporter activity,RAW-Dual [2]; [7],1.25
same,NF-kB SEAP reporter activity,RAW-Dual [2]; [8],0.913
NC(=O)c1ccc2[nH]c(-c3ccc(Oc4ccc(Cl)cc4)cc3)nc2c1 (library stock concentration (final ~1000-fold dilution): 10 mM),NF-kB SEAP reporter activity,RAW-Dual [2]; agonist: LPS (TLR4) 0.1 ug/mL,1.71
same,NF-kB SEAP reporter activity,RAW-Dual [2]; [6],1.59
same,NF-kB SEAP reporter activity,RAW-Dual [2]; [7],2.1
same,NF-kB SEAP reporter activity,RAW-Dual [2]; [8],3.55
COc1ccc(-c2nc3cc(C4=NNC(=O)CC4C)ccc3[nH]2)cc1 (configuration not stated) (library stock concentration (final ~1000-fold dilution): 10 mM),NF-kB SEAP reporter activity,RAW-Dual [2]; agonist: LPS (TLR4) 0.1 ug/mL,1.3
same,NF-kB SEAP reporter activity,RAW-Dual [2]; [6],2.47
same,NF-kB SEAP reporter activity,RAW-Dual [2]; [7],1.8
same,NF-kB SEAP reporter activity,RAW-Dual [2]; [8],1.7
NC(=O)c1ccc2[nH]c(-c3ccc(Oc4ccc(Cl)cc4)cc3)nc2c1,NF-kB SEAP reporter activity,RAW-Dual [1]; [4],1.47
same,NF-kB SEAP reporter activity,RAW-Dual [1]; [5],2.09
Cl.Cl.Fc1cc(-c2cccc3ncc(-c4cnn(C5CCNCC5)c4)nc23)cc(F)c1CN1CCOCC1 (library stock concentration (final ~1000-fold dilution): 10 mM),NF-kB SEAP reporter activity,RAW-Dual [2]; agonist: LPS (TLR4) 0.1 ug/mL,0.349
same,NF-kB SEAP reporter activity,RAW-Dual [2]; [6],0.924
same,NF-kB SEAP reporter activity,RAW-Dual [2]; [7],0.147
same,NF-kB SEAP reporter activity,RAW-Dual [2]; [8],0.912
Cl.Cl.Fc1cc(-c2cccc3ncc(-c4cnn(C5CCNCC5)c4)nc23)cc(F)c1CN1CCOCC1,NF-kB SEAP reporter activity,RAW-Dual [1]; [4],0.92
same,NF-kB SEAP reporter activity,RAW-Dual [1]; [5],0.944
CCOC(=O)C(CCc1ccccc1)NC(C)C(=O)N1C(=O)N(C)CC1C(=O)O.Cl (configuration not stated) (library stock concentration (final ~1000-fold dilution): 10 mM),NF-kB SEAP reporter activity,RAW-Dual [2]; agonist: LPS (TLR4) 0.1 ug/mL,1.2
same,NF-kB SEAP reporter activity,RAW-Dual [2]; [6],0.98
same,NF-kB SEAP reporter activity,RAW-Dual [2]; [7],0.83
same,NF-kB SEAP reporter activity,RAW-Dual [2]; [8],1.03
CCOC(=O)C(CCc1ccccc1)NC(C)C(=O)N1C(=O)N(C)CC1C(=O)O.Cl (configuration not stated),NF-kB SEAP reporter activity,RAW-Dual [1]; [4],0.962
same,NF-kB SEAP reporter activity,RAW-Dual [1]; [5],0.927
CCC(C)(C)C(=O)OC1CC(C)C=C2C=CC(C)C(CCC3CC(O)CC(=O)O3)C21 (configuration not stated) (library stock concentration (final ~1000-fold dilution): 10 mM),NF-kB SEAP reporter activity,RAW-Dual [3]; agonist: LPS (TLR4) 0.1 ug/mL,2.35
same,NF-kB SEAP reporter activity,RAW-Dual [3]; [6],2.44
same,NF-kB SEAP reporter activity,RAW-Dual [3]; [7],2.12
same,NF-kB SEAP reporter activity,RAW-Dual [3]; [8],3.35
CCC(C)(C)C(=O)OC1CC(C)C=C2C=CC(C)C(CCC3CC(O)CC(=O)O3)C21 (configuration not stated),NF-kB SEAP reporter activity,"RAW-Dual [1]; cytotoxicity flag (confluency mask): cytotoxic (confluency <70% of control), agonist: Imiquimod (TLR7) […]",2.53
same,NF-kB SEAP reporter activity,"RAW-Dual [1]; cytotoxicity flag (confluency mask): cytotoxic (confluency <70% of control), agonist: MPLA (TLR4) […]",1.95
CCC(C)C(=O)OC1CCC=C2C=CC(C)C(CCC3CC(O)CC(=O)O3)C21 (configuration not stated) (library stock concentration (final ~1000-fold dilution): 10 mM),NF-kB SEAP reporter activity,RAW-Dual [2]; agonist: LPS (TLR4) 0.1 ug/mL,3.69
same,NF-kB SEAP reporter activity,RAW-Dual [2]; [6],2.68
same,NF-kB SEAP reporter activity,RAW-Dual [2]; [7],1.45
same,NF-kB SEAP reporter activity,RAW-Dual [2]; [8],2.12
CCC(C)C(=O)OC1CCC=C2C=CC(C)C(CCC3CC(O)CC(=O)O3)C21 (configuration not stated),NF-kB SEAP reporter activity,RAW-Dual [1]; [4],2.3
same,NF-kB SEAP reporter activity,RAW-Dual [1]; [5],1.97
CCC(C)C(=O)OC1CC(C)C=C2C=CC(C)C(CCC3CC(O)CC(=O)O3)C21 (configuration not stated),NF-kB SEAP reporter activity,RAW-Dual [1]; [4],2.54
same,NF-kB SEAP reporter activity,RAW-Dual [1]; [5],1.94
CCC(C)C(=O)OC1CC(O)C=C2C=CC(C)C(CCC(O)CC(O)CC(=O)O)C21 (configuration not stated) (library stock concentration (final ~1000-fold dilution): 10 mM),NF-kB SEAP reporter activity,RAW-Dual [2]; agonist: LPS (TLR4) 0.1 ug/mL,1.01 and 1.04
same,NF-kB SEAP reporter activity,RAW-Dual [2]; [6],1 and 1.02
same,NF-kB SEAP reporter activity,RAW-Dual [2]; [7],1.08 and 1.05
same,NF-kB SEAP reporter activity,RAW-Dual [2]; [8],0.841 and 1.15
CCC(C)C(=O)OC1CC(C)C=C2C=CC(C)C(CCC3CC(O)CC(=O)O3)C21 (configuration not stated) (library stock concentration (final ~1000-fold dilution): 10 mM),NF-kB SEAP reporter activity,RAW-Dual [2]; agonist: LPS (TLR4) 0.1 ug/mL,3.33
same,NF-kB SEAP reporter activity,RAW-Dual [2]; [6],2.62
same,NF-kB SEAP reporter activity,RAW-Dual [2]; [7],1.93
same,NF-kB SEAP reporter activity,RAW-Dual [2]; [8],3.02
CC(C)(Cc1ccc2ccccc2c1)NCC(O)COc1cccc(Cl)c1C#N (configuration not stated) (library stock concentration (final ~1000-fold dilution): 10 mM),NF-kB SEAP reporter activity,RAW-Dual [2]; agonist: LPS (TLR4) 0.1 ug/mL,0.273
same,NF-kB SEAP reporter activity,RAW-Dual [2]; [6],0.962
same,NF-kB SEAP reporter activity,RAW-Dual [2]; [7],0.164
same,NF-kB SEAP reporter activity,RAW-Dual [2]; [8],1.03
CC(C)(Cc1ccc2ccccc2c1)NCC(O)COc1cccc(Cl)c1C#N (configuration not stated),NF-kB SEAP reporter activity,RAW-Dual [1]; [4],0.896
same,NF-kB SEAP reporter activity,RAW-Dual [1]; [5],0.972
CCCCCCCCCC(=O)NC(Cc1c[nH]c2ccccc12)C(=O)NC(CC(N)=O)C(=O)NC(CC(=O)O)C(=O)NC1C(=O)NCC(=O)NC(CCCN)C(=O)NC(CC(=O)O)C(=O)NC(C)C(=O)NC(CC(=O)O)C(=O)NCC(=O)NC(CO)C(=O)NC(C(C)CC(=O)O)C(=O)NC(CC(=O)c2ccccc2N)C(=O)OC1C (configuration not stated),NF-kB SEAP reporter activity,RAW-Dual [1]; [4],0.826
same,NF-kB SEAP reporter activity,RAW-Dual [1]; [5],0.855
